Among the test systems are NCI-H23 lung; NCI-H226 lung; NCI-H322M lung; HOP-62 NSCLC; NCI-H460 lung; HOP-92 NSCLC; A549/ATCC NSCLC; 786-0 renal; COLO 205 colon; DU-145 prostate; K-562 leukemia; MALME-3M melanoma; MDA-MB-231 breast; RXF 393 renal; SF-268 CNS; SF-295 CNS; SF-539 CNS; UACC-257 melanoma; M14 melanoma.
What all share (experiment): NCI-60 one-dose screen, 48 h (100 = growth as untreated, 0 = no growth, -100 = all killed)
Conditions in all cases: 10 µM unless noted

About 83,000 compounds went through this panel and 20% of them were active in at least one assay; those are over-represented in the sample as a whole.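 Percent growth is the endpoint: 0 to 100 indicates growth inhibition (40 means 60% inhibition), 0 means no net growth, and negative values indicate cell death.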 Values without a mark were called inactive. The source made the active and inactive calls. Rule for the calls: active = growth percent below 10; inactive = the rest.

On to `CC1CN(C2CCCCC2)C(=O)NC1=O` (stereo not drawn), for which the growth in the assay on NCI-H23 lung was 114%; in the assay on NCI-H226 lung, 101%; with NCI-H322M lung it was 80.5%; in the assay with HOP-62 NSCLC, 108%; in the assay on NCI-H460 lung, 114%; in the assay on HOP-92 NSCLC, 92%. The growth in the assay with A549/ATCC NSCLC was 104%; in the assay with 786-0 renal, 110%; in the assay with COLO 205 colon, 101%; with DU-145 prostate it was 113%; with K-562 leukemia, 103%; in the assay on MALME-3M melanoma it was 108%. Also, the growth in the assay on MDA-MB-231 breast was 104%; in the assay on RXF 393 renal it was 110%; in the assay with SF-268 CNS, 105%; with SF-295 CNS, 108%; in the assay with SF-539 CNS it was 106%; in the assay on UACC-257 melanoma, 109%. Further, the growth in the assay on M14 melanoma was 99.3%.
`CN1C(=O)C(C2=NN(C=O)C(c3ccc(F)cc3)C2)C(=O)N(C)C1=O` (stereo not drawn): the growth with NCI-H23 lung is 99%; in the assay with NCI-H226 lung, 85.2%; in the assay on NCI-H322M lung, 106%; with HOP-62 NSCLC it was 84.4%; in the assay with NCI-H460 lung it was 102%; in the assay with HOP-92 NSCLC it was 91.7%. Also, the growth was 74.7% in the assay on A549/ATCC NSCLC; 100% in the assay on 786-0 renal; 104% with COLO 205 colon; 106% in the assay on DU-145 prostate; 94.2% in the assay on K-562 leukemia; 95.8% with MALME-3M melanoma. Moreover, the growth with MDA-MB-231 breast is 106%; in the assay with RXF 393 renal, 95.5%; in the assay with SF-268 CNS, 96.9%; with SF-295 CNS, 99.2%; with SF-539 CNS, 102%; with UACC-257 melanoma, 69.3%. The growth in the assay with M14 melanoma is 98.5%.
With `CCOC(=O)/C(=C/CC/C(C)=C/CC/C(C)=C/CCc1ccoc1)CC(=O)N1CCCCC1`, the growth is 66.4% in the assay on NCI-H23 lung; 73% in the assay on NCI-H226 lung; -91.8% (active) in the assay on NCI-H322M lung; 86% in the assay on HOP-62 NSCLC; -56.4% (active) with NCI-H460 lung; -11.2% (active) in the assay on HOP-92 NSCLC. Besides, the growth was 5.91% (active) in the assay with A549/ATCC NSCLC; 86.3% in the assay on 786-0 renal; 1.9% (active) with COLO 205 colon; 62.8% in the assay with DU-145 prostate; 18.1% in the assay on K-562 leukemia; 15.2% with MALME-3M melanoma. The growth was -21.9% (active) with MDA-MB-231 breast; 77.8% in the assay on RXF 393 renal; 66.4% in the assay on SF-268 CNS; 33% in the assay with SF-295 CNS; 76.3% in the assay on SF-539 CNS; 12.7% in the assay with UACC-257 melanoma. Further, in the assay on M14 melanoma, the growth is 31.4%.
As to `CCOC(=O)/C=C1/SC(=Nc2ccc(C#N)cc2)N(Cc2ccco2)C1=O`, the growth in the assay on NCI-H23 lung is 70.6%; in the assay on NCI-H226 lung it was 70.3%; in the assay on NCI-H322M lung it was 95.5%; in the assay with HOP-62 NSCLC, 60.3%; in the assay with NCI-H460 lung, 38.9%; in the assay on HOP-92 NSCLC it was 37.2%. Further, the growth is 67.2% in the assay with A549/ATCC NSCLC; 34.6% in the assay on 786-0 renal; 50.2% in the assay with COLO 205 colon; 39.2% with DU-145 prostate; 8.76% (active) in the assay on K-562 leukemia; 47.6% in the assay with MALME-3M melanoma. Moreover, the growth in the assay on MDA-MB-231 breast was 57%; with RXF 393 renal it was -23.9% (active); in the assay on SF-268 CNS it was 73.2%; in the assay on SF-295 CNS, 88.8%; in the assay with SF-539 CNS it was 38.1%; with UACC-257 melanoma, 54.9%. In addition, in the assay on M14 melanoma, the growth is 25.8%.
For the compound `COP(=O)(OC)C(c1ccccc1)(c1ccccc1)c1ccccc1`, the growth is 104% in the assay with NCI-H23 lung; 83.8% with NCI-H226 lung; 95.4% in the assay with NCI-H322M lung; 93.8% with HOP-62 NSCLC; 108% in the assay on NCI-H460 lung; 62.8% in the assay on HOP-92 NSCLC. Further, the growth in the assay with A549/ATCC NSCLC is 74.5%; in the assay on 786-0 renal, 93.3%; in the assay on COLO 205 colon, 103%; in the assay on DU-145 prostate, 112%; in the assay on K-562 leukemia it was 80.7%; with MALME-3M melanoma, 103%. The growth in the assay on MDA-MB-231 breast is 90.2%; in the assay with RXF 393 renal, 36.9%; in the assay with SF-268 CNS, 120%; in the assay on SF-295 CNS, 60%; with SF-539 CNS, 95.9%; in the assay with UACC-257 melanoma, 82.1%. Further, the growth in the assay with M14 melanoma is 98.7%.
In the case of `O=C(CSc1ncc(-c2ccccc2)n1-c1ccccc1)Nc1ccc(-c2nc3ccccc3s2)cc1`, the growth in the assay with NCI-H23 lung was 62.6%; in the assay on NCI-H226 lung it was 103%; with NCI-H322M lung, 90.1%; with HOP-62 NSCLC, 73.1%; in the assay on NCI-H460 lung it was 36.3%; in the assay with HOP-92 NSCLC it was 95.6%. For the same compound, the growth in the assay with A549/ATCC NSCLC is 20.3%; in the assay on 786-0 renal it was 69.8%; in the assay with COLO 205 colon, 103%; in the assay with DU-145 prostate, 68.4%; in the assay with K-562 leukemia, 70.7%; with MALME-3M melanoma it was 17%. In addition, the growth in the assay on MDA-MB-231 breast is 95.4%; with RXF 393 renal it was 93.2%; in the assay on SF-268 CNS, 54.3%; in the assay with SF-295 CNS, 96.4%; in the assay on SF-539 CNS, 59.8%; in the assay on UACC-257 melanoma, 48.8%. Moreover, the growth with M14 melanoma is 72.8%.
As to `COc1ccc2c(c1)sc1nc(-c3ccc(Br)cc3)cn12`, the growth with NCI-H23 lung was 100%; in the assay with NCI-H226 lung, 101%; with NCI-H322M lung, 99.8%; with HOP-62 NSCLC, 108%; with NCI-H460 lung, 117%; in the assay on HOP-92 NSCLC it was 101%. The growth in the assay on A549/ATCC NSCLC is 95%; in the assay on 786-0 renal it was 98%; with COLO 205 colon, 129%; in the assay with DU-145 prostate it was 115%; in the assay on K-562 leukemia, 90.9%; with MALME-3M melanoma, 109%. Further, the growth with MDA-MB-231 breast was 89.6%; in the assay on RXF 393 renal, 109%; with SF-268 CNS, 118%; in the assay with SF-295 CNS, 89.2%; with SF-539 CNS it was 105%; with UACC-257 melanoma, 101%. Moreover, the growth in the assay with M14 melanoma is 103%.

(Values after PubChem BioAssay (NCI).)
